# From paper PMC4336329 (PLoS ONE, 2015)
# Hit rate of the full screen: of about 310,000 compounds, about 14,000 (4.5%) showed an effect of 50% or more. The effect is printed as a negative number. The sample as a whole holds a higher share of strong results than the screen did.
# Molecular target: human ether-à-go-go-related gene (hERG) potassium channel (human, UniProt Q12809)
# Assay: primary screen, population patch clamp on CHO cells stably expressing hERG; higher = less effect of the substance
# 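Note: peak tail current of the secondary pulse compared with the same well before compound.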
# Chain of human ether-à-go-go-related gene (hERG) potassium channel (Q12809 whole entry, looked up): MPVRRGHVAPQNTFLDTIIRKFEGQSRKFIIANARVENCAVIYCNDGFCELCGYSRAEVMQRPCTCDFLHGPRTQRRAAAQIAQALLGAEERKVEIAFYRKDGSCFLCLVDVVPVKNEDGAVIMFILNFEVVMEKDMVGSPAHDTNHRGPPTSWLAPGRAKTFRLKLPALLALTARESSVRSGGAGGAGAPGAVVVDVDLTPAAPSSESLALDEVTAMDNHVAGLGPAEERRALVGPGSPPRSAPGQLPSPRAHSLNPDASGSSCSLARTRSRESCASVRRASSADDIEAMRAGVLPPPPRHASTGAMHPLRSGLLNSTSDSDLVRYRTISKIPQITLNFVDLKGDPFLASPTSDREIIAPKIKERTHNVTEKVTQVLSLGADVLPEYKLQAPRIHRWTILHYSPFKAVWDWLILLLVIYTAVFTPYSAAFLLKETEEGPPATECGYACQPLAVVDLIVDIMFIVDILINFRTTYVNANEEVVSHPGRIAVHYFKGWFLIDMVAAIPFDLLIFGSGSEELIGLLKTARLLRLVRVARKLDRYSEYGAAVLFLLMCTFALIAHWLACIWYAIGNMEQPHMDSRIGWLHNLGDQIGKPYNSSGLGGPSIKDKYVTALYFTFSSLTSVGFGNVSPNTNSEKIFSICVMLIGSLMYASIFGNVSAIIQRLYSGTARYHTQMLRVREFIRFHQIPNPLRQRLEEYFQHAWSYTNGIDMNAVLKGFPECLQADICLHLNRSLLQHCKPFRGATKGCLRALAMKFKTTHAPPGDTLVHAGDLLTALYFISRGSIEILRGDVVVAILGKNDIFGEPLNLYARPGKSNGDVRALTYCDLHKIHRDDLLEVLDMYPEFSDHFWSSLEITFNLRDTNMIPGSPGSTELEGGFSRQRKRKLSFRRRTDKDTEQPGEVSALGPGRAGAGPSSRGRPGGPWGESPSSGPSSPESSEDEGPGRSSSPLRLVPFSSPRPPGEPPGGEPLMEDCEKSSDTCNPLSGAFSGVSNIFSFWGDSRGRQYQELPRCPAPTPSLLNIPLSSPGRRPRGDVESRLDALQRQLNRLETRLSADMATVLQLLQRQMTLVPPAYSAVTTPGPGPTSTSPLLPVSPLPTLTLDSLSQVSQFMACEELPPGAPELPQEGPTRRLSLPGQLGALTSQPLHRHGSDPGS
row,Structure (SMILES),"hERG current change (%, negative = inhibition) at 10uM"
1,COc1ccc(C(=O)NCCc2c[nH]c3ccccc23)cc1S(=O)(=O)N1CCOCC1,-9.63%
2,COc1ccc(C2(c3ccc(O)cc3O)CC(c3ccccc3Cl)NC(=S)N2)cc1 (centres unmarked),-15%
3,O=C(Nc1ccccc1)c1ccc(Br)o1,3.15%
4,COc1ccccc1C(=O)Nc1ccnn1C1CCN(C(=O)c2ccoc2C)CC1,-62.9%
5,COc1ccccc1N1CCN(C(=O)c2ccccc2Oc2ccccc2)CC1,-25.7%
6,Cc1cccc(NC(=O)CN2CCN(C(=O)c3oc4c(Cl)cccc4c3C)CC2)c1C,-43.6%
7,CN(C)CCCN(C(=O)c1ccc(S(=O)(=O)N2CCc3ccccc3C2)cc1)c1nc2c(F)cc(F)cc2s1.Cl,-15.2%
8,O=C(Nc1ccc(F)cc1)C(c1ccccc1)N1CCN(CC(=O)N2CCCC2)CC1 (centres unmarked),-65.3%
9,O=C(c1ccc(NS(=O)(=O)c2ccccc2)cc1)N1CCCC1,-8.95%
10,Cc1ccc(NC(=O)c2ccc(NCCCN3CCC(C)CC3)c([N+](=O)[O-])c2)c(C)c1,-19.4%
11,CCOC(=O)/C(=C/c1ccccc1)NC(=O)c1ccco1,-7.55%
12,CCCCCOC(=O)Cn1c(=O)oc2ccccc21,0.0173%
13,Cc1sc2ncnc(NCC3CCCO3)c2c1C.Cl (centres unmarked),-1.4%
14,O=C(NNC1CC(=O)N(c2ccc3c(c2)OCCO3)C1=O)c1ccc(Cl)cc1 (centres unmarked),10.1%
15,COCC1CCN(C(=O)c2cc(COc3ccc4c(c3)CCCC4)on2)C1 (centres unmarked),-24.9%
16,CCOC(=O)c1ccc(NC(=S)NCCc2ccccc2)cc1,4.14%
17,Cc1cc(C)n(CC(O)Cn2ccc3ccccc32)n1 (centres unmarked),-12.5%
18,CCC(C)(C)c1ccc(OCC(=O)Nc2ccncc2)cc1,-16%
19,O=C1NN(c2cccc(Br)c2)C(=O)/C1=C/c1ccc(-c2cc([N+](=O)[O-])ccc2O)o1,-9.65%
20,CCNC(=S)N1CCC(C(=O)c2ccc(Cl)cc2)CC1,-16.8%
21,COc1ccc(CCNCc2ccc(Br)cc2)cc1OC.O=C(O)C(=O)O,-62.9%

row,Structure (SMILES),"hERG current change (%, negative = inhibition) at 10uM"
1,COCCN1CC(C(=O)NCc2ncccc2C)CCC1=O (centres unmarked),22.6%
2,O=C(NC(=O)c1ccccc1)Nc1ccccc1O,14.7%
3,CN(C)S(=O)(=O)c1ccc(NC(=O)CSc2nc3ccccc3n2-c2ccccc2)cc1,24.2%
4,O=C(N/N=C/c1cccc(Br)c1)c1ccc(N2CCCC2=O)cc1,-57.6%
5,CCN(CC)c1ccc2cc(-c3nc4ccccc4n3C)c(=O)oc2c1,22.9%
6,CC1CCN(S(=O)(=O)c2cccc(C(=O)Nc3ccccn3)c2)CC1,-22.1%
7,O=c1c2ccccc2nc(/C=C/c2ccc(O)cc2)n1CCc1ccccc1,-17.3%
8,COCCNC(=O)CN1CCC(NC(=O)Nc2ccccc2)CC1,-8.21%
9,Cc1ccc(NC(=O)Cn2ccsc2=N)c([N+](=O)[O-])c1.Cl,35.1%
10,COc1cccc(CNc2nc3ccccc3n2CCN2CCCCC2)c1,-59.3%
11,CC(C)(C)OC(=O)NCCCCCNC(=O)c1[nH]cnc1C(=O)Nc1ccc(Cl)cc1,-6.26%
12,O=C(Nc1ccc2c(c1)OCCO2)N1CCN(c2ccc(F)cc2)CC1,-5.49%
13,CC(C)CCN1CCN(Cc2cc3ccccc3[nH]2)CC1CCO (centres unmarked),-22.4%
14,Cc1ccc(NC(=S)NCCN(C2CCCCC2)C2CCCC2)cc1C,-68.1%
15,COc1cc(CCC(=O)N2CCN(c3ncccn3)CC2)cc(OC)c1OC,11.8%
16,COc1ccc(C2(C(=O)Nc3ccccc3)CCOCC2)cc1,-14.2%
17,O=C1Nc2ccccc2/C1=N\N1CCOCC1,2.95%
18,Cc1ccc(C(=O)NC(C)c2ccc(-n3ccnc3)cc2)cc1 (centres unmarked),-54%
19,Cc1ccc(-c2cc(C(=O)O)c3cc(Br)ccc3n2)s1,16.7%
20,CNC(=S)N1C2CCCC1CC(NC(=O)c1ccc(F)cc1)C2 (centres unmarked),6.93%
21,O=C(Nc1ccc(OC(F)F)c(Cl)c1)c1cccc(OC(F)F)c1,-61.7%

row,Structure (SMILES),"hERG current change (%, negative = inhibition) at 10uM"
1,CCOC(=O)C(CC(=O)O)NCc1ccco1 (centres unmarked),17.4%
2,CN(CC1CCCN(CCc2ccc(Cl)cc2)C1)C(=O)C(=O)c1ccco1 (centres unmarked),-74.5%
3,Cc1ccccc1NC(=S)NC(C)C(c1cccs1)N1CCOCC1 (centres unmarked),2.05%
4,N=c1c(S(=O)(=O)c2ccc(Cl)cc2)cc2c(=O)n3ccccc3nc2n1Cc1ccco1,13.1%
5,Cc1ccc(-c2nc(CSCC(=O)NCc3cccnc3)c(C)o2)cc1,-15.3%
6,Cc1cccc(N2CCN(S(=O)(=O)c3ccc4c(c3)NC(=O)C(C)S4)CC2)c1C (centres unmarked),-2.54%
7,NNC(=O)CN1C(CN2CCOCC2)=Nc2ccc(Br)cc2C1c1ccccc1 (centres unmarked),-48.9%
8,COc1ccc(CN2CC=C(c3ccc(F)cc3)CC2)cc1Br,-11.7%
9,CC1(C)CN(c2ccc(N3CC(C)(C)C3=O)cc2)C1=O,4.66%
10,Cl.O=C(NN1CCN(Cc2ccccc2)CC1)c1ccc(N2CCOCC2)c([N+](=O)[O-])c1,-66.6%
11,COc1ccc(C(=O)CN2CCN(c3ncccn3)CC2)cc1.O=C(O)C(=O)O,5.13%
12,COc1cc(C(=O)OCC(=O)c2cc(C)n(CC3CCCO3)c2C)cc(OC)c1C (centres unmarked),-68%
13,O=C(NCCc1ccccn1)c1nc(Cn2cc(Br)cn2)no1,11.4%
14,CC(C)Cn1c(CN2C(=O)c3ccccc3C2=O)nc2ccccc2c1=O,16.7%
15,O=C1CCN(Cc2ccccc2)CCN1[C@H](CSc1ccccc1)c1ccccc1,-44.7%
16,COCCNC(=O)CCC1CCN(Cc2cccc(-c3ccc(C)o3)c2)CC1,-25.3%
17,O=C(NC1CCOC1)c1ccc(OC2CCN(CCc3ccccc3)CC2)cc1 (centres unmarked),-39.8%
18,O=C(O)CC1(CC(=O)Nc2ccc(Cl)cc2C(=O)c2ccccc2)CCCC1,6.78%
19,CCC(=O)N1CCN(c2ccccc2NC(=O)c2ccc(-c3cccc([N+](=O)[O-])c3)o2)CC1,-34.1%
20,CSc1cccc(NC(=S)N2CCC(N(C)C3CCCCC3)CC2)c1,-64.4%
21,O=C(N1CCOCC1)N1CCC(c2nc(-c3ccc(S(=O)(=O)N4CCOCC4)cc3)no2)CC1,-2.07%

row,Structure (SMILES),"hERG current change (%, negative = inhibition) at 10uM"
1,Cc1nn2c(N)c(C#N)cnc2c1-c1ccc(Cl)cc1,-0.156%
2,CCOC(=O)N1CCN(C(=O)/C(=C/c2ccc(Cl)cc2)NC(=O)c2ccccc2)CC1,-74.7%
3,COc1ccc(-c2nc(CN3CCCC(C(=O)NC4CCCC4)C3)c(C)o2)cc1 (centres unmarked),-64.4%
4,CCOC(=O)c1ccc2[nH]c3c(c2c1)CCCC3,-19.2%
5,O=C1CCCc2c1cc(C(=O)NCc1ccco1)c(=O)n2-c1ccccc1,-10.3%
6,COC(=O)c1cc(NC(=O)c2nccnc2C(=O)O)cc(C(=O)OC)c1,13.8%
7,CCOc1cc(/C=C2/NC(=O)N(CC(=O)OC)C2=O)ccc1O,3.71%
8,CCOc1ccc(CCNC(=O)c2ccc(CS(=O)Cc3ccccc3Cl)o2)cc1 (centres unmarked),-19%
9,CCCC(=O)Nc1ccc(NC(=O)c2ccccn2)cn1,-8.57%
10,CCOc1ccc(CCNC(=O)c2ccc(CS(=O)Cc3cccc(Cl)c3)o2)cc1 (centres unmarked),-76%
11,CC(O)CCc1ccc(O)cc1 (centres unmarked),11.7%
12,O/N=C1\CCCc2c1nc(-c1ccccc1F)n2O,26.1%
13,O=C(CSc1ncnc2[nH]ncc12)Nc1nc(-c2ccc(F)c(F)c2)cs1,44.7%
14,COc1ccc(N2CCN(C(=O)C3CCN(C(=O)c4ccc([N+](=O)[O-])cc4)CC3)CC2)cc1,-69%
15,O=C(c1ccc(F)cc1)N1CCC(N2CCCCCC2)CC1,-26%
16,Cc1cccc(OCC(=O)N2CCN(Cc3cccnc3)CC2)c1.O=C(O)C(=O)O,-3.95%
17,COc1ccc(/C=C(\NC(=O)c2ccc(C)cc2)C(=O)NCC2CCCO2)cc1 (centres unmarked),-8.44%
18,CN(CCc1ccccn1)C(=S)NC(=O)c1ccco1,17.1%
19,C/C(=C\c1ccc(Cl)cc1)C(=O)c1c(C)cc(C)[nH]c1=O,9.59%
20,Cl.Nc1nonc1C(=O)NCCNCc1cc(Br)ccc1OCc1ccc(F)cc1,-38.2%
